{"source": "paper PMC10812921", "about": "“Transcriptional Coactivator BOB1 (OBF1, OCA-B) Modulates the Specificity of DNA Recognition by the POU-Domain Factors OCT1 and OCT2 in a Monomeric Configuration”", "data": [{"biological_target": "T1, POU2 (OCT2 POU domain);BOB1 (OBF1, OCA-B) (human;human, UniProt P09086;Q16633 175-386;1-256, |)", "T1 sequence 1": "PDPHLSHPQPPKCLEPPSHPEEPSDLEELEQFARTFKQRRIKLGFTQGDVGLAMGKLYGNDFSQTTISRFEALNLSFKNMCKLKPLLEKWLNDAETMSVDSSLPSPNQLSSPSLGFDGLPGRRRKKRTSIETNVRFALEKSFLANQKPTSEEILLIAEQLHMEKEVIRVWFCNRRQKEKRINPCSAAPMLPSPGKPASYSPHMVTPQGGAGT", "T1 sequence 2": "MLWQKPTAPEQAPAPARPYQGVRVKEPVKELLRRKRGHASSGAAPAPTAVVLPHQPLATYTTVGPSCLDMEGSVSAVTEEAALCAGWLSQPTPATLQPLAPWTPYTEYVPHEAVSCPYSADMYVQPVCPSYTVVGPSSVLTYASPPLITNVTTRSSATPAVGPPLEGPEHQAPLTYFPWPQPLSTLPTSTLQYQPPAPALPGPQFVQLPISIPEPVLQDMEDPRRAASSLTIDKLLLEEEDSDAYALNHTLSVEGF", "experiment": "EMSA-SELEX-seq; with BOB1 (ternary complex band); 20 mM Tris-HCl pH 7.6, 140 mM NaCl, 10% glycerol, 0.5 mM EDTA, 0.05% Triton X-100, 0.1 mg/mL BSA, 0.1 mg/mL poly(dI-dC), 5 mM DTT, room temperature, 20 min; high values mean tight binding", "conditions": "protein: recombinant;recombinant; copies: 1;1; dsDNA, one strand shown", "how_it_was_run": "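Binding preference means the percentage of sequenced 8-mers matching a motif pattern. Tagged POU-domain proteins (30 ng), expressed in E. coli BL21, purified under denaturing conditions and renatured, were mixed with 300 ng of a PCR-amplified double-stranded random 35-nt library, with or without 28 ng coactivator protein, for 20 min at RT in 20 μL Tris–HCl pH 7.6 binding buffer. Selection was repeated over four rounds of excising complex bands from native 6% PAGE, eluting and PCR amplification, followed by Illumina sequencing.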", "values": [{"sequence": "ATCGCAAT", "binding signal": "0.0347 % of ANNNNAAN 8-mers"}, {"sequence": "ATAATAAC", "binding signal": "0.0603 % of ANNNNAAN 8-mers"}, {"sequence": "AAAACAAA", "binding signal": "0.125 % of ANNNNAAN 8-mers"}, {"sequence": "AAGGAAAG", "binding signal": "0.0644 % of ANNNNAAN 8-mers"}, {"sequence": "ACTCGAAA", "binding signal": "0.0314 % of ANNNNAAN 8-mers"}, {"sequence": "AGTATAAG", "binding signal": "0.0454 % of ANNNNAAN 8-mers"}, {"sequence": "ATTTGAAC", "binding signal": "0.0553 % of ANNNNAAN 8-mers"}, {"sequence": "ACAATAAG", "binding signal": "0.0396 % of ANNNNAAN 8-mers"}, {"sequence": "ATGTTAAT", "binding signal": "0.24 % of ANNNNAAN 8-mers"}, {"sequence": "ATATGAAA", "binding signal": "0.239 % of ANNNNAAN 8-mers"}, {"sequence": "AACTGAAG", "binding signal": "0.0338 % of ANNNNAAN 8-mers"}, {"sequence": "ACGGAAAA", "binding signal": "0.0446 % of ANNNNAAN 8-mers"}, {"sequence": "AACAAAAA", "binding signal": "0.0726 % of ANNNNAAN 8-mers"}, {"sequence": "AAACCAAC", "binding signal": "0.0215 % of ANNNNAAN 8-mers"}, {"sequence": "AGAATAAT", "binding signal": "0.122 % of ANNNNAAN 8-mers"}, {"sequence": "AGGTGAAT", "binding signal": "0.102 % of ANNNNAAN 8-mers"}, {"sequence": "AGGTGAAA", "binding signal": "0.0471 % of ANNNNAAN 8-mers"}, {"sequence": "ATGAGAAG", "binding signal": "0.0553 % of ANNNNAAN 8-mers"}, {"sequence": "AATCTAAT", "binding signal": "0.0949 % of ANNNNAAN 8-mers"}, {"sequence": "ATGCCAAG", "binding signal": "0.0248 % of ANNNNAAN 8-mers"}, {"sequence": "AAATGAAT", "binding signal": "0.239 % of ANNNNAAN 8-mers"}, {"sequence": "AGAGGAAT", "binding signal": "0.0859 % of ANNNNAAN 8-mers"}, {"sequence": "AACACAAG", "binding signal": "0.0206 % of ANNNNAAN 8-mers"}, {"sequence": "AGAGAAAG", "binding signal": "0.038 % of ANNNNAAN 8-mers"}, {"sequence": "ATTATAAC", "binding signal": "0.057 % of ANNNNAAN 8-mers"}, {"sequence": "ACCAGAAA", "binding signal": "0.0157 % of ANNNNAAN 8-mers"}, {"sequence": "AAAGGAAC", "binding signal": "0.0371 % of ANNNNAAN 8-mers"}, {"sequence": "ATATTAAG", "binding signal": "0.117 % of ANNNNAAN 8-mers"}, {"sequence": "AGGGCAAA", "binding signal": "0.0462 % of ANNNNAAN 8-mers"}, {"sequence": "AGGGCAAG", "binding signal": "0.0363 % of ANNNNAAN 8-mers"}, {"sequence": "ATAAAAAG", "binding signal": "0.0735 % of ANNNNAAN 8-mers"}, {"sequence": "AGGCTAAC", "binding signal": "0.0223 % of ANNNNAAN 8-mers"}, {"sequence": "ACTGTAAG", "binding signal": "0.0264 % of ANNNNAAN 8-mers"}, {"sequence": "AGCACAAA", "binding signal": "0.033 % of ANNNNAAN 8-mers"}, {"sequence": "AGCAGAAT", "binding signal": "0.0561 % of ANNNNAAN 8-mers"}, {"sequence": "AGCTGAAC", "binding signal": "0.019 % of ANNNNAAN 8-mers"}, {"sequence": "AGACAAAT", "binding signal": "0.105 % of ANNNNAAN 8-mers"}, {"sequence": "AAGCCAAA", "binding signal": "0.0256 % of ANNNNAAN 8-mers"}, {"sequence": "ACCTTAAG", "binding signal": "0.0281 % of ANNNNAAN 8-mers"}]}]}
